The campaign covered roughly 290,000 compounds. About 2,100 (0.72%) were called active. Inconclusive results (about 4%) are left out. The sample as a whole holds a higher share of actives than the screen did. Values without a mark were called inactive. Calls follow the shape of the dose curve; as a rule, active = well fitted inhibition curve with a large enough effect; inconclusive = small, poorly fitted or top-dose-only effect, or effect the other way; inactive = flat fitted curve, though single readings scatter.
The compounds below were run against Fructose-bisphosphate aldolase (Giardia intestinalis (strain ATCC 50803 / WB clone C6)) (UniProt A8B2U2) (assay: qHTS Assay for Inhibitors of Fructose-1,6-bisphosphate Aldolase from Giardia Lamblia). Details: purified Giardia FBPA; series mostly up to 59.6 µM; activity, negative = inhibition: at the top concentration.
Chain of Fructose-bisphosphate aldolase (Giardia intestinalis (strain ATCC 50803 / WB clone C6)) (A8B2U2 whole entry, looked up): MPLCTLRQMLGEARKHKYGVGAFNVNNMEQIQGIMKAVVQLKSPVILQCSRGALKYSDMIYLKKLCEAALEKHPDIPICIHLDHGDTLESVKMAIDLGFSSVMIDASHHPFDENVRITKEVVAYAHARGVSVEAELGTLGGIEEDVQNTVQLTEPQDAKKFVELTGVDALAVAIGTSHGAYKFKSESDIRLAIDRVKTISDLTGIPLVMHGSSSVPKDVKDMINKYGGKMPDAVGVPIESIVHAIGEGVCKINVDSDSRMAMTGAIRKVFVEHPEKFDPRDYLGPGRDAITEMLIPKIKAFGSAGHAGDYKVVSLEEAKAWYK
Description: Assay Provider: Osnat Herzberg, University of Maryland
The objective of this project is to obtain compounds that inhibit Giardia lamblia growth. G. lamblia is a human pathogen which afflicts impoverished nations; it is the most common cause of outbreaks of diarrhea in the United States. During the course of our study of potential drug targets in Giardia, we have identified the Class II (Zn2+ functions in electrophilic catalysis) fructose-1,6-bisphosphate aldolase (FBPA) as an excellent candidate for drug targeting. FBPA is a key glycolytic pathway enzyme, essential for G. lamblia survival. The human FBPA belongs to the Class I aldolases, which have a different substrate binding site structure and a radically different catalytic mechanism (employing a lysine-Schiff base intermediate). Therefore, affinity-based or mechanism-based inhibitors of the Giardia FBPA are expected not to interfere with the catalytic function of the human FBPA.
A glyceraldehyde-3-phosphate dehydrogenase/triose phosphate isomerase/NAD/arsenate coupled assay was adapted to the 1536-well HTP format for use in the primary screen. This was done by coupling it to a diaphorase/resazurin/resorufin reaction that can be monitored by fluorescence (excitation, 544 nm; emission, 590 nm). Compounds identified in this screen will be further evaluated by coupling the glycerol-3-phosphate/triose phosphate isomerase/NADH assay to a phenazine methosulfate/tetranitroblue tetrazolium color reaction. False positives due to the dehydrogenases and diaphorase inhibition will be eliminated, and selectivity assay will triage inhibitors of mammalian triose phosphate isomerase and the Class I FBPA. G. lamblia FBPA inhibitors identified by the in vitro analyses will be examined for growth inhibition of Giardia trophozoites, and for cytotoxicity in human cells.
Step,Parameter,Value,Description
1,Enzyme reagent,2 uL,40 nM FBPA
2,Compound,23 nL,3.68 nM-57.5 uM final concentration
3,Time,10 min,RT Incubation
4,Substrate/detection Reagent,2 uL,Substrate + enzyme coupling system + AmpLite Red kit
5,Time,20 min,RT Incubation
6,Detector,525 nm/598 nm (Fluorescence),ViewLux Fluorescence Read (Read 1)
1,Medium-binding black solid-bottom Kalypsys plates. FRD or Kalypsys dispenser, 2 uL of FBPA enzyme. Bottle kept at 4C.
2,Compound Library (10 mM ,1:5 dilution). Pin-transferred for a [final] range of 3.68 nM-57.5 uM.
4,FRD or Kalypsys dispenser, 2 uL of reaction mixture. Bottle kept at 4C and covered in foil to protect from light.
6,ViewLux Protocol 1194; Excitation filter wheel A (525/20 Pol; BODIPY TMR FP), Emission filter wheel B (598/25 S; BODIPY TMR FP S).
Keywords: Fructose-bisphosphate aldolase, FBPA , Giardia lamblia , Giardia, HTS, Inhibitors
% is scaled to controls: 0 for no effect and ±100 for the full control effect; potency is read from the fitted curve at half-maximal effect.
Also: nearly all actives have a fitted effect of over 55% in size.

Which “activity, negative = inhibition” value does the source give for O=c1oc2ccccc2c(CNc2ccccc2)c1[N+](=O)[O-] here?
The value was 8.39% (inactive).

For Cc1ccccc1-n1nc(C)c2c1N=C1C(Cl)=CC(Cl)=CN1C2c1ccc(C(=O)O)cc1 (stereo not drawn), which Potency is on record?
The Potency was 12.6 µM (active).

Which “activity, negative = inhibition” value does the source give for COCCCNC(=S)NC(=O)c1ccccc1 here?
Its value is 0.0132% (inactive).

O=C(NCc1ccccn1)c1ccc2nc(-c3ccco3)c(-c3ccco3)nc2c1 was tested. Which Potency did it give?
Its Potency is 2.81 µM (active).

For Cc1ccc(O)c(/C=N/NC(=O)COc2ccc3c(C)cc(=O)oc3c2)c1, which “activity, negative = inhibition” value is on record?
Its value is 9.07% (inactive).

O=C(CN1C(=O)c2ccccc2C1=O)NCc1ccc(C(=O)O)cc1 was tested. Which “activity, negative = inhibition” value did it give?
Its value is 5.32% (inactive).

With CC(C)c1ccc(S(=O)(=O)N2CCC3(CC2)OCCO3)cc1 as the compound, how does the “activity, negative = inhibition” value read?
Its value is 7.89% (inactive).

For O=C1CCCN1CCCNC(=S)Nc1ccc(F)c(Cl)c1, which Potency is on record?
The Potency was 14.1 µM (active).

With Clc1cccc(CN2COc3c(cc(Cl)c4cccnc34)C2)c1 as the compound, how does the Potency read?
Its Potency is 17.7 µM (active).

How did the “activity, negative = inhibition” value turn out when O=C(CNC(=O)COc1ccccc1)NCCc1ccccn1 was run?
Its value is 5.88% (inactive).

How did the “activity, negative = inhibition” value turn out when Cc1nn(C)cc1N1C(=O)c2cccc3c(N)ccc(c23)C1=O was run?
Its value is -6.4% (inactive).

Which “activity, negative = inhibition” value does the source give for CCCCN1C(=O)C(C)=C(C)C1OCCc1ccc(OC)c(OC)c1 (stereo not drawn) here?
Its value is 4.28% (inactive).

With COc1ccc(-c2csc(Nc3ccc(O)cc3)n2)cc1 as the compound, how does the “activity, negative = inhibition” value read?
Its value is -23% (inactive).

COc1cccc(OC)c1C(=O)Nc1ccc2c(c1)n(C)c(=O)n2C was tested. Which “activity, negative = inhibition” value did it give?
Its value is 6.4% (inactive).

Cn1c(=O)[nH]c(=O)c2c1[nH]c(=S)n2Cc1ccccc1 was tested. Which Potency did it give?
The Potency was 8.91 µM (active).

O=C(N/N=C/c1ccco1)c1ccc(C(=O)N/N=C/c2ccco2)o1 was tested. Which “activity, negative = inhibition” value did it give?
Its value is -12.7% (inactive).

Which Potency does the source give for C=CCNC(=S)/N=c1/ccccn1Cc1ccccc1 here?
Its Potency is 14.1 µM (active).

With Cc1ccc(/C=N/NC(=O)CNC(=O)COc2ccccc2)o1 as the compound, how does the “activity, negative = inhibition” value read?
The value was -0.787% (inactive).

For Cc1ccc(C(=O)NCC(=O)OCc2nnc(-c3ccccc3)o2)cc1, which “activity, negative = inhibition” value is on record?
The value was 5.28% (inactive).

Which “activity, negative = inhibition” value does the source give for CCOC(=O)c1cc(Sc2ccccc2N)cc(C(=O)OCC)n1 here?
Its value is 7.21% (inactive).

For CCCN1CCN(CCCNC(=O)CN2C(=O)COc3ccccc32)CC1, which “activity, negative = inhibition” value is on record?
Its value is -3.07% (inactive).

For CS(=O)(=O)N1CCc2cc(C(=O)Nc3ccccc3Br)ccc21, which “activity, negative = inhibition” value is on record?
The value was 10.4% (inactive).

CCOc1ccc(N(C)Cc2cc(=O)oc3ccc(OC)cc23)cc1 was tested. Which “activity, negative = inhibition” value did it give?
The value was 6.29% (inactive).

How did the “activity, negative = inhibition” value turn out when Cc1c(Cl)cccc1NC(=S)NCC(O)c1ccccc1 (stereo not drawn) was run?
The value was 0.0635% (inactive).

With COc1ccc(OC)c(Nc2nc(-c3ccc(O)c(O)c3)cs2)c1 as the compound, how does the Potency read?
Its Potency is 8.89 µM (active).

Which “activity, negative = inhibition” value does the source give for O=C(c1ccccc1)N1N=C(c2ccccc2O)CC1c1ccc(Br)cc1 (stereo not drawn) here?
Its value is -3.32% (inactive).

CC(C)CN(Cc1c(O)ccc2c(=O)c(-c3ccccc3)coc12)CC(C)C was tested. Which “activity, negative = inhibition” value did it give?
Its value is 8.57% (inactive).

Which “activity, negative = inhibition” value does the source give for O=C(CN1CCN(c2ccccc2)CC1)Nc1ccc(F)cc1 here?
The value was 13.9% (inactive).

Which “activity, negative = inhibition” value does the source give for CN1C(=O)c2cccc3c(N)ccc(c23)C1=O here?
Its value is 1.83% (inactive).

How did the “activity, negative = inhibition” value turn out when Cc1cc(C)nc(N/N=C/c2c(C)oc3ccccc23)n1 was run?
Its value is -26.2% (inactive).

How did the “activity, negative = inhibition” value turn out when N=c1ccccn1Cc1ccccc1 was run?
Its value is 12.5% (inactive).

Cc1nnc(N/N=C/c2ccccn2)[nH]c1=O was tested. Which Potency did it give?
The Potency was 1.99 µM (active).

With COc1ccc2c3c(c(=O)oc2c1)C1O[C@](CCCCN2C(=O)c4ccccc4C2=O)(Cc2c1ccc1ccccc21)O3 as the compound, how does the activity, negative = inhibition read?
The activity, negative = inhibition was -2.65% [at 12.9 µM].

Which “activity, negative = inhibition” value does the source give for O=C(NC(=S)Nc1ccc(S(=O)(=O)N2CCOCC2)cc1)c1ccccc1[N+](=O)[O-] here?
Its value is -23.5% (inactive).

O=C1CSC(=S)N1c1ccc(O)cc1 was tested. Which “activity, negative = inhibition” value did it give?
The value was -21.6% (inactive).

With COc1ccc(CCNCc2c(-c3ccccc3)n(C)c3ccccc23)cc1 as the compound, how does the “activity, negative = inhibition” value read?
Its value is -29.6% (inactive).

How did the “activity, negative = inhibition” value turn out when Nc1c(C(=O)NCc2ccccc2)nnn1Cc1cccc(Cl)c1 was run?
Its value is -0.252% (inactive).

Which “activity, negative = inhibition” value does the source give for COC(=O)c1cccc(N2C(=O)C3C4C=CC(CC4)C3C2=O)c1 (stereo not drawn) here?
The value was 5.94% (inactive).

For CC(C)CCn1c(=O)c2c(nc3n2CCCN3Cc2ccccc2)n(C)c1=O, which “activity, negative = inhibition” value is on record?
The value was 4.15% (inactive).

With CN1CCN(CCCCOc2cccc3ccccc23)CC1 as the compound, how does the “activity, negative = inhibition” value read?
The value was -18.8% (inactive).

How did the “activity, negative = inhibition” value turn out when Cc1ccccc1NC(=O)C1CCCN(C(=O)NCc2ccccc2)C1 (stereo not drawn) was run?
Its value is 7.76% (inactive).

How did the “activity, negative = inhibition” value turn out when CCCOc1ccc(-c2c(C(=O)N/N=C/c3ccco3)nnn2-c2nonc2N)cc1 was run?
The value was 7.42% (inactive).

COc1ccc(C2=Nn3c(nnc3-c3ccccc3O)SC2)cc1 was tested. Which “activity, negative = inhibition” value did it give?
The value was 5.11% (inactive).

For COCn1c(C(O)c2ccccc2)cc2ccccc21 (stereo not drawn), which “activity, negative = inhibition” value is on record?
Its value is 9.67% (inactive).

Which Potency does the source give for N#CC1=C(N)Oc2[nH]c(=S)[nH]c(=O)c2C12C(=O)Nc1ccccc12 (stereo not drawn) here?
The Potency was 6.29 µM (active).

Which “activity, negative = inhibition” value does the source give for O=C(c1n[nH]c2c1CCC2)N1CCCC(Nc2cccc(F)c2)C1 (stereo not drawn) here?
The value was -1.71% (inactive).

CC1CCCN(CCOCCOc2ccccc2-c2ccccc2)C1 (stereo not drawn) was tested. Which “activity, negative = inhibition” value did it give?
The value was -28.2% (inactive).

How did the “activity, negative = inhibition” value turn out when CN1C2C=C(N(C(=O)c3ccc(Cl)cc3)c3ccccc3)CC1CC2 (stereo not drawn) was run?
Its value is -4.66% (inactive).

For O=C(NCc1ccccn1)c1cc(Br)ccc1Cl, which “activity, negative = inhibition” value is on record?
Its value is 3.28% (inactive).

O=C(Nc1ccccc1Cl)Nc1cccc2cccnc12 was tested. Which “activity, negative = inhibition” value did it give?
Its value is -7.02% (inactive).

How did the Potency turn out when CC1CCCN(S(=O)(=O)c2ccc(C(=O)Nc3nnc(-c4ccncc4)o3)cc2)C1 (stereo not drawn) was run?
The Potency was 7.06 µM (active).

With COc1ccc(Cl)cc1NC(=O)c1cccc(N2C(=O)C3CC=CCC3C2=O)c1 (stereo not drawn) as the compound, how does the “activity, negative = inhibition” value read?
The value was 2.26% (inactive).

Which “activity, negative = inhibition” value does the source give for Cc1ccc2c(Cl)c(C(=O)NCCCn3ccnc3)sc2c1 here?
Its value is 0.0784% (inactive).

Reference: PubChem BioAssay AID2451 (National Center for Advancing Translational Sciences (NCATS), 2010)
